Measurements as given in PubChem BioAssay (NCI).
The panel holds about 79,000 compounds, 15% with a hit somewhere; the sample as a whole holds those more often. Active and inactive are the calls of the source. Cut-off read from the data, not from the text of the source: active = growth inhibition above about 70%; inactive = the rest.

Columns and labels:
[1] = NCI Yeast Anticancer Drug Screen. Data for the rad52 strain (AID 147);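 note: 0% = growth of vehicle-treated control cultures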; settings: S. cerevisiae rad52 mutant growth inhibition, hits give high values
In short: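 Compounds are applied to a genetically defined yeast strain lacking normal DNA damage repair, and inhibition of growth is expressed relative to cultures given vehicle only.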

[2] = NCI Yeast Anticancer Drug Screen. Data for the wt1 strain (AID 149);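 note: 0% = growth of vehicle-treated wt1 cultures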; settings: S. cerevisiae wt1 strain (SPY 50644) growth inhibition, hits give high values
In short: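 Vehicle-normalised growth inhibition; strain wt1; compound exposure.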

[3] = NCI Yeast Anticancer Drug Screen. Data for the rad50EPP+ strain (AID 151);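 note: 0% = growth of vehicle-treated control cultures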; settings: S. cerevisiae rad50 mutant strain, hits give high values
In short: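 Compounds were applied to the rad50EPP+ yeast strain, which bears a defined DNA repair alteration, and growth inhibition was determined relative to vehicle-treated cultures.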

[4] = NCI Yeast Anticancer Drug Screen. Data for the mgt1 strain (AID 153); settings: S. cerevisiae mgt1 mutant growth inhibition, hits give high values
In short: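 Strain: mgt1 yeast, one of a set carrying defined DNA damage repair or cell cycle control alterations. Compound-treated growth compared with vehicle.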

[5] = NCI Yeast Anticancer Drug Screen. Data for the rad50 strain (AID 155);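 note: 0% = growth of vehicle-only cultures of the same strain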; settings: S. cerevisiae rad50 strain growth inhibition, hits give high values
In short: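 A DNA repair-deficient yeast mutant serves as the test organism; compound-induced growth inhibition is calculated against vehicle-treated cells.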

[6] = NCI Yeast Anticancer Drug Screen. Data for the mec2-1 strain (AID 157); settings: S. cerevisiae mec2-1 strain, hits give high values
In short: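 Strain: mec2-1 (DNA repair/cell cycle alteration). Compound exposure, then growth measured; inhibition expressed relative to vehicle.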

[7] = NCI Yeast Anticancer Drug Screen. Data for the rad14 strain (AID 159);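 note: 0% = growth of vehicle-treated control cultures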; settings: S. cerevisiae rad14 strain growth inhibition, hits give high values
In short: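 Vehicle-treated cultures served as the baseline for growth inhibition of a DNA repair-mutant yeast strain exposed to each compound.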

[8] = NCI Yeast Anticancer Drug Screen. Data for the sgs1 mgt1 strain (AID 161);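 note: 0% = growth of cultures given vehicle only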; settings: S. cerevisiae sgs1 mgt1 strain, hits give high values
In short: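 Mutant yeast exposed to compound; growth scored against vehicle-only wells.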

[9] = NCI Yeast Anticancer Drug Screen. Data for the CLN2oe strain (AID 163);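 note: 0% = growth of vehicle-only control cultures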; settings: S. cerevisiae CLN2oe strain, hits give high values
In short: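 Growth of a genetically modified yeast strain is measured after compound exposure and compared with cultures given vehicle alone.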

[10] = NCI Yeast Anticancer Drug Screen. Data for the cln2 rad14 strain (AID 165);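 note: 0% = growth equal to vehicle treated cultures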; settings: S. cerevisiae cln2 rad14 strain, hits give high values
In short: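 Compounds are applied to the cln2 rad14 yeast strain, and growth is then compared with that of vehicle-treated cultures to give inhibition.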

[11] = NCI Yeast Anticancer Drug Screen. Data for the bub3 strain (AID 167); settings: S. cerevisiae bub3 mutant strain, hits give high values
In short: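 Inhibition values come from growth of compound-treated mutant yeast normalised to vehicle-treated controls.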

[12] = NCI Yeast Anticancer Drug Screen. Data for the wt2 strain (AID 169);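 note: 0% = growth of vehicle-treated yeast cultures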; settings: S. cerevisiae wt2 strain growth inhibition, hits give high values
In short: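 This strain belongs to a panel of yeast strains with defined genetic alterations in DNA damage repair or cell cycle control. Compounds are applied, and growth inhibition is measured against vehicle-treated cultures.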

[13] = NCI Yeast Anticancer Drug Screen. Data for the mlh1 strain (AID 171);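 note: 0% = growth of vehicle-treated control cultures of the same strain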; settings: S. cerevisiae mlh1 strain growth inhibition, hits give high values
In short: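 Growth of the mutant yeast strain after compound exposure, expressed as inhibition relative to vehicle-only controls.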

[14] = NCI Yeast Anticancer Drug Screen. Data for the sgs1 strain (AID 173);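 note: 0% = growth of vehicle-only control cultures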; settings: S. cerevisiae sgs1 mutant, hits give high values
In short: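 Growth of a yeast strain bearing a defined genetic alteration is measured after compound treatment. Inhibition is expressed relative to vehicle-only controls.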

[15] = NCI Yeast Anticancer Drug Screen. Data for the mlh1 rad18 strain (AID 175); settings: S. cerevisiae mlh1 rad18 strain growth inhibition, hits give high values
In short: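 Read-out is yeast growth inhibition, calculated against vehicle-only controls. The compound was applied to a strain engineered with DNA damage repair alterations.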

[16] = NCI Yeast Anticancer Drug Screen. Data for the rad18 strain (AID 177); settings: S. cerevisiae rad18 mutant growth inhibition, hits give high values
In short: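 Growth of the mutant yeast strain after compound exposure, normalised to vehicle-only cultures.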

[17] = at 5.0 µM (retest, dose inferred, filed as 0.5)
[18] = at 50.0 µM (retest, dose inferred, filed as 5.0)

Measured: growth inhibition

COC(=O)CC1(O)C(/C=C/c2ccccc2)C(C(=O)OC)C(=O)C(C(=O)OC)C1C(=O)OC (stereo not drawn)
active: [11]; at 50.0 µM 74.2% | [15]; at 50.0 µM 85.3%
inactive: [1]; at 1.2 µM 0% | [1]; at 3.7 µM 0% | [1]; at 11.0 µM 1% | [1]; at 33.0 µM 2% | [1]; at 100.0 µM 13% | [2]; at 1.2 µM 1% | [2]; at 3.7 µM 1% | [2]; at 11.0 µM 1% | [2]; at 33.0 µM -1% | [2]; at 100.0 µM -1% | [3]; at 1.2 µM -7% | [3]; at 3.7 µM -6% | [3]; at 11.0 µM -7% | [3]; at 33.0 µM -6% | [3]; at 100.0 µM -16% | [4]; at 1.2 µM -2% | [4]; at 3.7 µM -3% | [4]; at 11.0 µM -3% | [4]; at 33.0 µM 13% | [4]; at 100.0 µM 43% | [5]; at 1.2 µM -1% | [5]; at 3.7 µM -1% | [5]; [17] -3% | [5]; at 11.0 µM 2% | [5]; at 33.0 µM 1% | [5]; [18] 6% | [5]; at 50.0 µM 38.9% | [5]; at 100.0 µM 4% | [6]; at 1.2 µM -3% | [6]; at 3.7 µM -1% | [6]; [17] 1% | [6]; at 11.0 µM -4% | [6]; at 33.0 µM -2% | [6]; [18] 20% | [6]; at 50.0 µM 50% | [6]; at 100.0 µM 12% | [7]; at 1.2 µM -4% | [7]; at 3.7 µM -1% | [7]; at 11.0 µM 0% | [7]; at 33.0 µM 0% | [7]; at 100.0 µM 2% | [8]; [17] -1% | [8]; [18] 23% | [8]; at 50.0 µM 48% | [9]; at 1.2 µM -2% | [9]; at 3.7 µM 1% | [9]; at 11.0 µM -2% | [9]; at 33.0 µM -7% | [9]; at 100.0 µM 39% | [10]; [17] -18% | [10]; [18] 44% | [10]; at 50.0 µM -0.7% | [11]; at 1.2 µM -4% | [11]; at 3.7 µM -5% | [11]; [17] -2% | [11]; at 11.0 µM -2% | [11]; at 33.0 µM -4% | [11]; [18] 6% | [11]; at 100.0 µM -5% | [12]; at 1.2 µM -2% | [12]; at 3.7 µM -2% | [12]; at 11.0 µM 0% | [12]; at 33.0 µM -1% | [12]; at 100.0 µM 7% | [13]; at 1.2 µM 1% | [13]; at 3.7 µM -1% | [13]; at 11.0 µM 0% | [13]; at 33.0 µM 1% | [13]; at 100.0 µM 5% | [14]; at 1.2 µM -1% | [14]; at 3.7 µM 1% | [14]; at 11.0 µM 1% | [14]; at 33.0 µM 4% | [14]; at 100.0 µM 43% | [15]; [17] 6% | [15]; [18] 30% | [16]; at 1.2 µM 0% | [16]; at 3.7 µM -2% | [16]; at 11.0 µM -4% | [16]; at 33.0 µM 3% | [16]; at 100.0 µM 4%
